In PubChem BioAssay AID485314 (National Center for Advancing Translational Sciences (NCATS), 2010) one finds Potency data, which are given here for 62 compounds.

In all, about 340,000 compounds went through this assay and about 4,500 (1.3%) were called active. Not shown: some 5% with an inconclusive outcome. Calls follow the shape of the dose curve; as a rule, active = well fitted inhibition curve with a large enough effect; inconclusive = small, poorly fitted or top-dose-only effect, or another doubt; inactive = no such curve, though single readings can be large or run the other way. Shown is part of a subset that was picked to be rich in actives. Where a call stands in place of a potency, no number is given.
Potency is read from the fitted curve at half-maximal effect.

The target of this assay is DNA polymerase beta (Homo sapiens) (UniProt P06746). As to the kind of experiment: qHTS Assay for Inhibitors of DNA Polymerase Beta. The conditions noted are these: Pol beta primer extension/strand displacement, fluorescence kinetic; series mostly up to 114 µM. The method, boiled down: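 10 nM enzyme + cpd, 15 min RT; start with substrate 50 nM final; read 0 min and after 10 min RT. Corrected, normalized data; 4-parameter Hill curve fit.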
For `CCc1ccccc1NC(=O)CSc1nnc(-c2ccccc2)c(-c2ccccc2)n1`, the Potency result is “inactive”.
With `CCN(CC)C(=O)CSc1nc2ccsc2c(=O)n1Cc1ccccc1Cl`, the Potency entry is “inactive”.
For the compound `C=C(C)C(=O)Nc1cccc(C2=NOC3(C2)C[C@H](C(N)=O)N(C(=O)C(c2ccccc2)c2ccccc2)C3)c1` (some centres not stated), the Potency was 14.1 µM (active).
Next, `O=C(c1cc2cc(Br)cc(Br)c2oc1=O)N1CCOCC1`: “inactive”.
Turning to `CCc1nc(Nc2ccc(NC(C)=O)cc2)c2oc3ccccc3c2n1`, the Potency entry was “inactive”.
Regarding `Cc1ccc(S(=O)(=O)c2nc(-c3cccs3)oc2N2CCCCC2)cc1`, the Potency entry is “inactive”.
Next, `CC1(C)N=C(SCc2ccccc2Cl)c2ccccc2N1`: “inactive”; `COc1cc(/C=N/NC(=O)CNC(=O)c2ccncc2)ccc1OC(C)=O`: “inactive”.
For the compound `O=C(Nc1nc2c(s1)CCCC2)c1ccccc1F`, the Potency result was “inactive”.
The result for `Cc1ccc(CCNC(=O)c2nnc(Cc3cccc(F)c3)o2)cc1` reads “inactive”; that for `O=[N+]([O-])C(=c1ccc2c(c1)N1C3=C(CCCC3)CC3CCCCC31N=2)[N+](=O)[O-]` (configuration not stated), 39.8 µM (active); that for `O=C(OCN1C(=O)c2ccccc2C1=O)/C(=C\c1ccco1)NC(=O)c1ccccc1`, “inactive”.
Consider `NC(=O)CCN1CCN(S(=O)(=O)/C=C/c2ccccc2)CC1`, for which the Potency entry was “inactive”.
The result for `CC(=O)c1sc2nc(SCC(=O)N3CCCCC3)[nH]c(=O)c2c1C` reads “inactive”; that for `O=C(NCCSc1ccccc1)c1ccco1`, “inactive”.
As to `Cc1cccc(C)c1-n1c(C)cc(/C=C2\C(=O)NN(c3ccccc3)C2=O)c1C`, the Potency result was “inactive”.
Consider `Cc1cc(C(=O)OCC(=O)N2c3ccccc3NC(=O)C2(C)C)c(C)n1-c1ccccc1`, for which the Potency entry is “inactive”.
Next, `O=C(Nc1ccc(S(=O)(=O)N2CCCCC2)cc1)c1cnccn1`: “inactive”; `CCc1nnc(NS(=O)(=O)c2ccc(NC(=S)NC(=O)/C=C/c3cccs3)cc2)s1`: 89.1 µM (active); `C/C(=N\NC(=O)c1ccccc1F)c1ccccn1`: “inactive”.
For the compound `Cc1ccccc1-c1nc2scc(CCNC(=O)C(=O)Nc3ccc(F)cc3F)n2n1`, the Potency result was “inactive”.
The result for `O=C(Nc1nnc(Cc2ccc(Cl)cc2)s1)c1ccncc1` reads “inactive”; that for `Cc1cccc(N2CCN(C(=O)c3oc(=O)c4ccccc4c3-c3ccccc3)CC2)c1C`, “inactive”; that for `COCCCNC(=O)c1ccc(NC(=O)c2nsc3ccccc23)cc1`, “inactive”.
The result for `COc1ccc(C(=O)/C=C/c2ccc(OC3CSC3)cc2)cc1` reads “inactive”; that for `Cc1ccc(O)c(/C=N/NC(=O)COc2ccc3c(C)cc(=O)oc3c2)c1`, 22.4 µM (active).
The result for `COc1ccc2nc(SCc3ccccc3)nc(C)c2c1` reads “inactive”; that for `CCOc1ccc(OCC)c(NC(=O)CN(c2ccc(C)cc2)S(=O)(=O)c2c(C)n[nH]c2C)c1`, “inactive”; that for `COc1ccc(CNC(=O)c2cc3c(-c4ccccc4F)nn(C)c3s2)c(OC)c1`, “inactive”.
On to `COc1ccc(-n2nc(C(=O)NCCc3ccc(Cl)cc3)c3c4ccccc4n(C)c3c2=O)cc1Cl`, for which the Potency result was “inactive”.
Regarding `CCOC(=O)c1ccc(S(=O)(=O)N(CCO)Cc2cc3cc(OC)c(OC)cc3[nH]c2=O)cc1`, the Potency entry was “inactive”.
Turning to `CCOC(=O)c1c(C)[nH]c(CCC(=O)Nc2ccc(OC)c(OC)c2)c1C`, the Potency result is “inactive”.
The result for `COc1ccccc1OCCOc1ccc(/C=N/n2cnnc2)cc1` reads 44.7 µM (active); that for `CC(C)c1ccc(NC(=O)Cn2ncc3ccccc32)cc1`, “inactive”.
As for `COc1ccc(NC(=O)CCCN2C(=O)CCn3nc(-c4cn(C)c5ccccc45)cc32)cc1OC`, the Potency entry is “inactive”.
As for `O=C(CN1CCSc2ccccc21)N1CCN(c2ccccc2)CC1`, the Potency result is “inactive”.
As to `Cc1cccc(Cn2c(SCc3ccc(C(=O)N4CCC(C)CC4)cc3)nc3ccncc32)c1`, the Potency result is “inactive”.
In the case of `N#Cc1c(N2CCCCC2)nc(N)c2c(N)nc(SCC(=O)O)cc12`, the Potency was 35.5 µM (active).
The result for `CCc1nnc(NC(=O)/C=C/c2ccc(C)o2)s1` reads “inactive”; that for `O=C(Cc1ccc(S(=O)(=O)N2CCOCC2)s1)NCCC(c1ccccc1)c1ccccc1`, 22.4 µM (active); that for `CC(C)Cn1c(=O)c2ccccc2n2c(-c3cccc(Cl)c3)nnc12`, “inactive”.
For the compound `COc1cc(OC)cc(C(=O)OCC(=O)Nc2ccc(F)cc2F)c1`, the Potency result is “inactive”.
The result for `COc1cc(C(=O)N2CCN(c3ccc(Nc4ccc(C)cc4)nn3)CC2)cc(OC)c1OC` reads “inactive”.
Consider `O=C(Nc1ccccc1)/C(=C\c1ccco1)NC(=O)c1ccco1`, for which the Potency entry was “inactive”.
Next, `Cc1c(C(=O)N/N=C/c2ccccc2)[nH]c2c([N+](=O)[O-])cccc12`: “inactive”.
On to `O=C(N/N=C/c1ccco1)c1ccc(C(=O)N/N=C/c2ccco2)o1`, for which the Potency was 17.8 µM (active).
The result for `Cc1c(Cl)cccc1NC(=O)N1CCN(C(=O)c2nsc3ccccc23)CC1` reads “inactive”; that for `O=C(CSc1ccc(-c2ccco2)nn1)Nc1cccc(F)c1`, “inactive”; that for `CC(=O)c1cccc(Nc2ccc3cc(S(=O)(=O)N4CCC(C)CC4)ccc3n2)c1`, “inactive”.
On to `O=C(Cc1c(F)cccc1Cl)Nc1ccc(-n2cnnn2)cc1`, for which the Potency entry is “inactive”.
Next, `COc1ccc(NC(=O)CSc2nc(NS(=O)(=O)c3ccc(C)cc3)cc(=O)[nH]2)cc1`: 17.8 µM (active).
Next, `CC(C)c1ccc(Nc2nnc(SCC(=O)c3nnc(-c4ccccc4)o3)s2)cc1`: 39.8 µM (active); `CC1=Nc2cc(C(=O)NCc3ccc(C)cc3)ccc2Sc2ccc(Cl)cc21`: “inactive”.
As for `Cc1ccc(C(=O)N2CCc3cc(CNC(=O)c4ccc(Br)cc4)ccc32)cc1`, the Potency result is “inactive”.
In the case of `CCN(CC)c1ccc(NS(=O)(=O)c2cc(-c3cc(C)no3)ccc2C)c(C)c1`, the Potency entry is “inactive”.
Next, `COc1ccc(Cc2nnc(NC(=O)Cc3cccs3)s2)cc1`: 2 µM (active); `CCC(C)(C)n1nnnc1C(c1ccc(OC)c(OC)c1)N1CCN(C(=O)c2ccco2)CC1` (configuration not stated): “inactive”.
Take `COc1cccc(Cn2c(SCc3ccc(C(=O)N4CCCCC4)cc3)nc3ccncc32)c1`: the Potency result is “inactive”.
Consider `COc1ccc(CCNC(=O)C(=O)NCC(c2ccco2)S(=O)(=O)c2cccs2)cc1OC` (configuration not stated), for which the Potency result is “inactive”.
Next, `COc1ccc(NC(=O)NC(C)c2c(-n3cccc3)sc(C)c2C)cc1OC` (configuration not stated): “inactive”; `O=C(O)CCC(=O)N(Cc1cccs1)Cc1cccs1`: 44.7 µM (active); `COc1ccc([N+](=O)[O-])cc1NC(=O)COC(=O)/C=C/c1ccco1`: “inactive”.
